# According to PubChem BioAssay (Tox21):
# Inconclusive results are not listed. Where a call stands in place of a potency, no number is given. Values without a mark were called inactive. Calls of active or inactive are those of the source. Calls follow the shape of the dose curve; as a rule, active = well fitted cell-killing curve with a large enough effect in the repeat runs; inconclusive = weak or mixed curves, or effect the other way; inactive = flat fitted curve, though single readings scatter.
# Assays:
# [1] = cAMP Responsive Elements (CRE) small molecule antagonists, cell-based qHTS assay: qHTS cell viability counter screen (AID 2060913); also: nearly all actives have a fitted effect of over 40% in size
# How it was run: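 HEK293T CRE-bla, 2,000 cells/well, 18 h preincubation; cpd in DMSO + NKH477 0.25 uM final, 3 h 37 C/5% CO2; LiveBLAzer 2 h RT, then CellTiter-Glo 30 min RT, luminescence.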
# [2] = cAMP Responsive Elements (CRE) small molecule agonists, cell-based qHTS assay: qHTS cell viability counter screen (AID 2060914);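 also: viability read after 3 h of compound exposure; nearly all actives have a fitted effect of over 50% in size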
# How it was run: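 CRE-bla HEK293T cells in 10% dialyzed FBS medium were exposed to compounds for 3 h at 37C after 18 h plating. CellTiter-Glo was then added in the same wells, and luminescence was read after 30 min at room temperature.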
SMILES,"viability change, negative = cytotoxic [1]","activity change, negative = cytotoxicity [2]",Potency [1],Potency [2]
CC(CSC(=O)c1ccccc1)C(=O)N1C[C@@H](Sc2ccccc2)C[C@H]1C(=O)O (stereo not given in full),1.17% [at 18.9 µM],-0.289% [at 18.9 µM],,
Nc1ncn([C@@H]2O[C@H](CO)[C@@H](O)[C@H]2O)c(=O)n1,,,inactive,inactive
CNC[C@H](O)c1cccc(O)c1,,,inactive,inactive
CC1(C)[C@@H]2CC[C@@]1(C)C(=O)C2,,,inactive,inactive
O=[N+]([O-])c1ccc2ncccc2c1,,,inactive,inactive
c1ccc2[nH]c(-c3cscn3)nc2c1,,,inactive,inactive
O=C(O)CCC(=O)OC[C@@H](NC(=O)C(Cl)Cl)[C@H](O)c1ccc([N+](=O)[O-])cc1,,,inactive,inactive
C#Cc1ccc(-c2ccccc2F)cc1,,,inactive,inactive
O=C1Nc2ccccc2C1=O,,,inactive,inactive
CN1CCN(CCCN2c3ccccc3Sc3ccc(Cl)cc32)CC1,,,inactive,inactive
